Measured values as given in PubChem BioAssay AID1626 (SRMLSC, 2009).
The whole screen tested about 220,000 compounds, of which about 2,000 (0.91%) were called active. Roughly 2% stayed inconclusive and do not appear here. Only a sample is shown. Entries with a potency or affinity are not part of this list. Values without a mark were called inactive. Cut-off read from the data, not from the text of the source: inconclusive = inhibition above about 80% without an active follow-up result; inactive = below that; test concentration not stated here.

test: M. tuberculosis H37Rv growth inhibitors, H37Rv strain (AID 1626); settings: active compounds read high, concentration not given here;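 note: bacteria incubated seven days before Alamar blue readout; 0% = bacteria only wells and 100% = bacteria with antibiotic wells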

SMILES | inhibition
CCC/C=C1/CCCOC(C(=O)NCc2ccccc2)(C(F)(F)F)C1 (centres undefined) | -24.5%
O=C(Nc1ccc(-c2csc(Nc3cccc(C(F)(F)F)c3)n2)cc1)c1ccccc1 | 0.91%
O=C(Nc1cccc(-c2csc(Nc3cccc(C(F)(F)F)c3)n2)c1)c1cc([N+](=O)[O-])cc(C(F)(F)F)c1 | -8.7%
O=C(Nc1ccc(-c2csc(Nc3ccccc3)n2)cc1)c1cc([N+](=O)[O-])cc(C(F)(F)F)c1 | 50.3%
O=C(Nc1ccc(-c2csc(Nc3ccccc3)n2)cc1)c1cccc(C(F)(F)F)c1 | 14.9%
CCOc1ccccc1N(CC(=O)NCc1ccccc1)C(=O)CCC(=O)Nc1cc(C)ccn1 | -1.77%
Cc1cc(NCCCN2CCOCC2)n2c(nc3ccccc32)c1C#N | -4.69%
CC1=C(C(=O)OC(C)C)C(c2cccs2)n2ncnc2N1 (centres undefined) | 7.3%
CC(=O)Nc1ccc(C(=O)/C=C/c2ccco2)cc1 | -0.44%
O=C(/C=C\c1ccco1)c1ccc(NC(=O)c2ccco2)cc1 | -2.87%
COCCCNC(=S)N(Cc1ccccc1)Cc1nc2ccccc2c(=O)[nH]1 | -7.77%
NC(=O)C(=CNc1nc(-c2ccc(Cl)c(Cl)c2)cs1)C(N)=O | -3.81%
OC1=C(O)c2nc3cc(C(F)(F)F)ccc3nc21 | -3.35%
COc1cccc(NCc2ccc([N+](=O)[O-])s2)c1 | 15.2%
COc1ccc(NCc2ccc([N+](=O)[O-])s2)c(OC)c1 | 79.8%
CCCCNS(=O)(=O)c1ccc(NC(=O)C2CCCO2)cc1 (centres undefined) | 6.1%
CCOC(=O)c1cc(NC(=O)C2CCCO2)cc(C(=O)OCC)c1 (centres undefined) | 3.41%
COC(=O)c1ccc(NC(=O)c2ccc(NC(=O)C3CCCO3)cc2)cc1 (centres undefined) | 10.1%
CC(C)COC(=O)c1ccc(NC(=O)C2C3C=CC(C3)C2C(=O)O)cc1 (centres undefined) | 58.1%
COC(=O)c1ccc(NC(=O)C2CCCO2)cc1 (centres undefined) | -10.3%
NC(=O)c1ccc(NC(=O)C2CCCO2)cc1 (centres undefined) | -8.76%
COC(=O)c1ccc(NC(=O)C2C3C=CC(O3)C2C(=O)O)cc1 (centres undefined) | -12.1%
CCCCNC(=O)c1ccc(NC(=O)C2CCCO2)cc1 (centres undefined) | 0.89%

SMILES | inhibition
Cn1ncc(C#N)c1NC(=O)C1CC(c2ccc(Cl)c(Cl)c2)=NO1 (centres undefined) | -5.17%
COC(=O)c1[nH]c2ccccc2c1NC(=O)CN1CC(C)OC(C)C1 (centres undefined) | -0.75%
CCOC(=O)N1CCN(C(=O)Cc2ccc(C)cc2)CC1 | -3.57%
CN(C)C(CNC(=S)Nc1ccccc1Cl)c1cccnc1 (centres undefined) | 7.94%
CCCCOC(=O)c1ccc(NC(=O)C(=O)NCC2CCCO2)cc1 (centres undefined) | 34.8%
CCOC(=O)c1ccc(NC(=O)C(=O)NCC2CCCO2)cc1 (centres undefined) | 65.4%
COc1ccc(Br)c2oc(S)cc(=O)c12 | -4.76%
CCN(CC)C(=O)C1CCCN(Cc2ccc(F)c(F)c2)C1 (centres undefined) | -6.74%
CCC(CC)C(=O)Nc1ccc([N+](=O)[O-])cn1 | 1.14%
CCCc1nc(SCC(=O)Nc2cc(C)on2)c2c(=O)n(C)c(=O)n(C)c2n1 | 5.55%
Cc1ccc(NCc2nc3ccccc3n2C)cc1 | 6.89%
Cn1c(CNc2ccccc2)nc2ccccc21 | 5.08%
CN(C)c1ccc(-c2nc3ccccc3n2C)cc1 | -2.73%
Cc1cccc(NCc2nc3ccccc3n2C)c1 | -0.92%
Cn1c(Cl)nc2ccccc21 | -1.9%
CCCCn1c(/N=C/c2ccc(N(C)C)cc2)nc2ccccc21 | -13.8%
CC(=O)Nc1nc(=S)n(-c2ccccc2)[nH]1 | -1.91%
COC(=O)C1CCN(C(=O)COC(=O)CC(NC(C)=O)c2ccccc2)CC1 (centres undefined) | -3.65%
Fc1cccc2sc(N3CCCCC3)nc12 | -9.23%
COc1ccccc1NC(=O)CCc1nc(-c2ccccc2F)no1 | 2%
O=C(NC1=NC2CCCCC2N1)c1ccccc1 (centres undefined) | 1.79%
Cc1ccc(O)c(C2=Nc3ccccc3N=C(c3cccc([N+](=O)[O-])c3)C2)c1 | 3.86%
Cc1ccc(C2=Nc3ccccc3N=C(c3ccc([N+](=O)[O-])cc3)C2)c(O)c1 | 0.53%

SMILES | inhibition
CCc1cccc(CC)c1NC(=S)Nc1cccc(Cl)c1Cl | 2.37%
CCCCCn1c(=O)c(-c2nc3ccccc3[nH]2)c(O)c2ccccc21 | 52.9%
CCn1c(=O)c(C(=O)Nc2ccccn2)c(O)c2ccccc21 | -3.43%
CCn1c(=O)c(-c2nc3ccccc3[nH]2)c(O)c2ccccc21 | 43.3%
CCCn1nc(C(=O)Nc2nc3ccccc3[nH]2)c2ccccc2c1=O | 59.6%
CC1Cc2ccccc2N1C(=O)c1ccc(N2CCCC2)c([N+](=O)[O-])c1 (centres undefined) | 4.46%
CCN(C(=O)CSc1nc(-c2ccccc2)c(-c2ccccc2)[nH]1)C1CCS(=O)(=O)C1 (centres undefined) | 0.12%
CSc1ncccc1C(=O)OCC(=O)N(CC(C)C)C1CCS(=O)(=O)C1 (centres undefined) | -5.78%
CCCn1c(SCC(=O)Nc2ccc(OC)cc2[N+](=O)[O-])n[nH]c1=O | 1.11%
O=C1Nc2ccccc2N(O)N1c1ccc(Cl)cc1 | -3.86%
O=C(C1=C[C@@H](C2CC2)C[C@@H](OCc2ccc(CO)cc2)O1)N1CCN(Cc2ccccc2)CC1 | 0.13%
O=C(CCC(=O)N1CCN(c2ccccn2)CC1)Nc1nnc(C(F)(F)F)s1 | -6.15%
COc1ccccc1N1CCN(C(=O)COc2ccc(S(=O)(=O)NC(C)(C)C)cc2)CC1 | 0.98%
CN1CC=C(c2c[nH]c3ccccc23)CC1 | -7.46%
O=C(Nc1ccc2c(c1)OCO2)c1ccc(Br)s1 | 9.98%
Cc1nn(-c2ccccc2)c(C)c1C(=O)Nc1ccc(N2CCOCC2)cc1 | -4.12%
CN(C)S(=O)(=O)c1ccc(C(=O)Nc2nnc(-c3ccco3)o2)cc1 | -14.7%
CC(=O)Nc1nnc(-c2ccco2)o1 | 0.62%
O=C(Nc1nnc(-c2ccco2)o1)C1CC1 | 4.4%
CCN(c1ccccc1)S(=O)(=O)c1ccc(C(=O)Nc2nnc(-c3ccco3)o2)cc1 | 61.3%
O=C(Nc1nnc(-c2ccco2)o1)c1ccc(N2C(=O)CCC2=O)cc1 | -1.43%
CCC(=O)Nc1nnc(-c2ccco2)o1 | 10.2%
O=C(Nc1nnc(-c2ccco2)o1)c1ccc(S(=O)(=O)N2CCCC2)cc1 | 41.6%
